Laboratory results: PubChem BioAssay AID1963321 (National Center for Advancing Translational Sciences (NCATS), 2024)
Records with an inconclusive call do not appear. Unmarked numbers belong to inactive results. The source made the active and inactive calls. Calls follow the shape of the full dose curve.

These molecules were tested against cAMP-dependent protein kinase catalytic subunit alpha (Homo sapiens) (UniProt P17612) (assay: Protein Kinase A (PKA-HiBiT) enzymatic inhibition screen - Functional assay). Conditions: luminescence; series mostly up to 57.5 µM; activity change, negative = inhibition: at the top concentration.
Summary of the method: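 Kinase-Glo Plus luminescence reported remaining ATP after a 3 h room-temperature kemptide phosphorylation. The reaction used 10 nM PKA-N-HiBiT and 87.5 uM ATP, after 30 min compound preincubation; DMSO neutral, H-89 positive.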

| Compound | activity change, negative = inhibition | Potency |
| --- | --- | --- |
| CCN1CCN(Cc2ccc(NC(=O)c3ccc(C)c(NC(=O)c4cncc(-c5cccs5)c4)c3)cc2C(F)(F)F)CC1 | 7.5% | – |
| O=S(=O)(/N=C/c1c(O)ccc2ccccc12)c1cccs1 | 7.8% | – |
| c1ccc(-c2oc3ncnc(NC[C@@H]4CCCO4)c3c2-c2ccccc2)cc1 | 8.72% | – |
| Cc1cc(NC(=O)c2ccc(C)c(Nc3nccc(-c4cccnc4)n3)c2)cc(-n2cnc(C)c2)c1 | 8.62% | – |
| O=C(c1cccc(Cl)c1F)N1CCN(Cc2cccc(Nc3nccs3)n2)CC1 | 8.99% | – |
| COc1cc(N2CCOCC2)ccc1Nc1ncc(Cl)c(Nc2ccccc2NS(C)(=O)=O)n1 | -15.9% | – |
| COc1cc2ncnc(Oc3cccc(NC(=O)Nc4cc(C(C)(C)C(F)(F)F)on4)c3)c2cc1OC | 8.13% | – |
| Cc1ccccc1-n1c([C@H](C)Nc2nc(N)nc3nc[nH]c23)nc2cccc(C)c2c1=O | 9.05% | – |
| O=C1C(c2c(O)[nH]c3ccccc23)=Nc2ccccc21 | 9.08% | – |
| Cc1sc2c(c1C)C(c1ccc(Cl)cc1)=N[C@@H](CC(=O)Nc1ccc(OCCOCCOCCOCCNc3cccc4c3C(=O)N(C3CCC(=O)NC3=O)C4=O)cc1)c1nnc(C)n1-2 (stereo partly specified) | 8.8% | – |
| N#Cc1cccc(-c2c[nH]c3ncnc(N4CCOCC4)c23)c1 | 8.15% | – |
| Cc1ccc(C(=O)Nc2ccc(CN3CCN(C)CC3)c(C(F)(F)F)c2)cc1C#Cc1cnc2[nH]ncc2c1 | 6.29% | – |
| C=CC(=O)N1CCC(Oc2cc3c(Nc4ccc(Cl)c(Cl)c4F)ncnc3cc2OC)CC1 | 8.38% | – |
| CNC(=O)c1ccccc1Sc1ccc2c(/C=C/c3ccccn3)n[nH]c2c1 | 8.89% | – |
| Nc1ncnc2c1c(-c1cnc3[nH]ccc3c1)nn2C1CCCC1 | 5.45% | – |
| O=C(NCCO)c1cccc(-c2cc(Nc3ccc(OC(F)(F)F)cc3)ncn2)c1 | 9.23% | – |

| Compound | activity change, negative = inhibition | Potency |
| --- | --- | --- |
| Cc1[nH]c2ccccc2c1C1=C(NCCc2ccc(F)cc2)C(=O)N(C)C1=O | 9.02% | – |
| CC[C@@](C)(Nc1ccnc(-c2c[nH]c3ncccc23)n1)C(=O)NCC(F)(F)F | -2.08% | – |
| CN(c1ncccc1CNc1nc(Nc2ccc3c(c2)CC(=O)N3)ncc1C(F)(F)F)S(C)(=O)=O | – | 24.3 µM (active) |
| c1ccc2c(-c3cnn4cc(-c5ccc(N6CCNCC6)cc5)cnc34)ccnc2c1 | 8.42% [at 6.37 µM] | – |
| Cc1ccc(NC(=O)c2ccc(CN3CCN(C)CC3)cc2)cc1Nc1nc(-c2cccnc2)cs1 | 9% | – |
| CO[C@H]1/C=C/O[C@@]2(C)Oc3c(C)c(O)c4c(O)c(c(/C=N\N5CCN(C6CCCC6)CC5)c(O)c4c3C2=O)NC(=O)/C(C)=C\C=C\[C@H](C)[C@H](O)[C@@H](C)[C@@H](O)[C@@H](C)[C@H](OC(C)=O)[C@@H]1C | 8.13% | – |
| O=C(O)C1(Cc2cccc(Nc3nccs3)n2)CCC(Oc2cccc(Cl)c2F)CC1 (stereo unspecified) | 8.13% | – |
| CNS(=O)(=O)c1ccc2c(c1)/C(=C/c1[nH]c3c(c1CCCN1CCN(C)CC1)CCCC3)C(=O)N2 | 5.95% | – |
| O=C(NOCC(O)CO)c1cc(Br)c(F)c(F)c1Nc1ccc(I)cc1F (stereo unspecified) | 8.81% | – |
| COc1cc(N2CCC(O)CC2)ccc1Nc1nc(Nc2ccccc2S(=O)(=O)C(C)C)c2[nH]cnc2n1 | 8.78% | – |
| CSc1cccc(Nc2ncc3cc(-c4c(Cl)cccc4Cl)c(=O)n(C)c3n2)c1 | 6.46% | – |
| Nc1ncccc1-c1nc2ccc(-c3ccccc3)nc2n1-c1ccc(C2(N)CCC2)cc1 | 7.73% | – |
| CN1CCN(CCCNc2ncc(Cl)c(-c3cc4c(C(=O)NC5CC5)cccc4s3)n2)CC1 | 8.28% | – |
| Cc1nc(NC(=O)N2CCC[C@H]2C(N)=O)sc1-c1ccnc(C(C)(C)C(F)(F)F)c1 | 7.59% | – |
| CCN(CC)CCOc1ccc(Nc2ncc3cc(-c4c(Cl)cccc4Cl)c(=O)n(C)c3n2)cc1 | 2.72% | – |
